Screens: PubChem, several laboratories
PLAP act: activates human placental alkaline phosphatase; P05187; purified PLAP enzyme, luminescent substrate read-out; stronger effect = higher value; activation fold at 20 µM; actives 1.2% (n = 96,000); AID 696; in the data active = activation fold above about 2
Target sequence (P05187 whole entry, looked up): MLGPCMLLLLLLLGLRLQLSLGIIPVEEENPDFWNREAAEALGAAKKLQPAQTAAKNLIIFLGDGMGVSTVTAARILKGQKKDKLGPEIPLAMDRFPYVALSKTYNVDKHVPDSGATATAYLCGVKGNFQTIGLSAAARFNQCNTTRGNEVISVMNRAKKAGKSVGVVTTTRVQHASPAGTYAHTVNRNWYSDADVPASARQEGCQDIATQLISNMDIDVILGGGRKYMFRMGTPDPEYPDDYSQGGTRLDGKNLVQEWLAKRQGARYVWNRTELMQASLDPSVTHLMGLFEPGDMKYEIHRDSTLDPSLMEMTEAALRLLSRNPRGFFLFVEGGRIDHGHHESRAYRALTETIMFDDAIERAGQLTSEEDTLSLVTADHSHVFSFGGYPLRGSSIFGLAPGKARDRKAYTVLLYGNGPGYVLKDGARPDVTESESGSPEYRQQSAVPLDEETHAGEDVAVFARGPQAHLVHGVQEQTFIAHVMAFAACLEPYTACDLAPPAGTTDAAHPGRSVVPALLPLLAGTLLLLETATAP
Cav32 inh: inhibitors of human Cav3.2 T-type calcium channel; Cav3.2-expressing cells, Fluo-4 calcium fluorescence FDSS; stronger effect = lower value; B-score at 10 µM; actives 4% (n = 100,000); AID 449739;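 active = single-dose well whose peak fluorescence ratio is a statistical outlier from its plate by either plate-standardised score or position-corrected B-score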
M1 agonist: agonists of M1 muscarinic receptor; CHO-M1 cells, Fluo-4 calcium fluorescence, agonist mode; stronger effect = higher value; B-score at 10 µM; actives 3% (n = 64,000); AID 626;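 active = fluorescence rise, raw or as B-score row- and column-corrected plate score, outside the 99.7% band of its plate's samples, either direction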
M1 antag: blocks the rat M1 muscarinic receptor response to acetylcholine. P08482. B-score at 10 µM. CHO-M1 cells, Fluo-4 calcium, ACh EC80 antagonist mode; stronger effect = lower value. actives 3.4% (n = 64,000);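 active = calcium fluorescence response, raw or row-and-column corrected B-score, differing from the plate sample mean either way at a set confidence level, mostly lower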
M1 agonist conf: rat M1 muscarinic agonism, confirmation. shares compounds with M1 agonist. CHO-M1 cells, Fluo-4 calcium fluorescence, agonist mode; actives lie on both sides. fluorescence change (max-min) at 10 µM. actives 19% (n = 1,700). AID 1488;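 active = fluorescence change differs from the solvent-only DMSO control mean at a set confidence level in both duplicate runs; inconclusive = differs from solvent-only control mean in just one of two runs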;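 note: an EC20 dose of acetylcholine follows compound addition during the same imaging run; raw fluorescence intensity difference in instrument units with no normalization to controls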
M4 agonist ctr: counter-screen for M1 agonists: activity at rat M4 receptor | CHO M4/Gqi5 cells, Fluo-4 calcium fluorescence, agonist mode; actives lie on both sides | shares compounds with M1 agonist | fluorescence change (max-min) at 10 µM | actives 9% (n = 1,700) | AID 1741;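 active = fluorescence change differing from the plate's solvent-only control wells at 99.7% confidence in both duplicates, whether higher or lower; inconclusive = differs from solvent controls in only one of two duplicates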
Numbers without * were called inactive; ? = inconclusive; . = no result shown; + = active, no number. A selection: hits, their analogues and other compounds. The true share with any hit is near 7.6%.

SMILES	PLAP act	Cav32 inh	M1 agonist	M1 antag	M1 agonist conf	M4 agonist ctr
O=C(CSc1n[nH]c(-c2ccccc2O)n1)N1CCCc2ccccc21	1	-1.8	11*	1.2	?	-48
COc1ccccc1NC(=O)CN1CCN(CC(=O)Nc2cc(NC(C)=O)ccc2OC)CC1	1.4	1.7	3.7*	0.068	?	-31
Nc1ccc2nc(CN3CCOCC3)[nH]c2c1	0.9	.	.	.	.	.
COc1cc(/C=N/NC(=O)C2c3ccccc3Oc3ccccc32)ccc1O	1	0.015	.	.	.	.
Cc1ccccc1N1OC2C(=O)N(c3ccc(F)cc3)C(=O)C2C1c1ccccn1 (stereo not drawn)	1	0.24	13*	-0.12	-6.3	-15
Cc1nc2nc(-c3ccco3)[nH]n2c(=O)c1Cc1ccccc1	1	0.8	3.6*	1.1	-10	-27
O=C(N/N=C1\CCCc2ccccc21)c1ccccc1[N+](=O)[O-]	.	-0.046	.	.	.	.
CCOc1cc(-c2ccc(N)c(OCC)c2)ccc1N	1	-5.4*	36*	0.077	249*	211*
Cc1ccc(NC(=S)NC(NC(=O)c2ccco2)C(Cl)(Cl)Cl)cc1 (stereo not drawn)	1.1	-0.85	.	.	.	.
CC1CN(S(=O)(=O)c2ccc(NC(=O)c3ccco3)cc2)CC(C)O1 (stereo not drawn)	1.3	0.42	12*	-0.0071	-12	-32
CN(C)c1nc(SCCOC(=O)COc2ccc(Cl)cc2Cl)nc(N(C)C)n1	1.1	.	2*	-1.2	11	?
COC(=O)c1cn(C(=O)c2ccccc2F)nc1N	0.9	0.23	-0.79	-0.31	.	.
CCOC(=O)c1c(-c2ccc(C)o2)csc1NC(=O)CSc1nnnn1-c1ccccc1	1.6	-2.7	3.6	0.64	.	.
COc1ccccc1N1CCN(C(=O)CSc2nc3ccccc3c(=O)n2CC2CCCO2)CC1 (stereo not drawn)	1.5	.	9.7*	-2.6	-1.5	-6.2
CCOC(=O)CNC(=O)CSc1nnc(-c2ccco2)n1N	1.1	-0.44	2.3*	1.2	-27*	-89*
O=C(C1CCN(S(=O)(=O)c2cccc3cccnc23)CC1)N1CCN(c2ccc(Cl)cc2)CC1	1.5	-0.02	3.4*	-2.2	-19	-8.4
C=CCN=C1SCC(=O)N1S(=O)(=O)c1ccc(C)cc1	1	0.91	3.5*	-0.2	-15	-45
COc1ccc(-c2noc(-c3ccccc3C(=O)NCc3ccco3)n2)cc1OC	0.8	.	4.7*	-0.24	-15	-27
Cc1cccc(-c2cc3nc4c(c(NCc5ccco5)n3n2)CCCC4)c1	0.9	-3.1	.	.	.	.
O=c1cc(CNC2CCCCC2)c2ccccc2[nH]1	1.4	-0.24	-3*	-0.2	?	-48
O=C1CSC(c2cn(-c3ccccc3)nc2-c2cc3ccccc3oc2=O)N1Cc1ccccc1 (stereo not drawn)	0.9	-0.089	.	.	.	.
CCCCNC(=O)Cc1coc2ccc3ccccc3c12	1.1	-0.83	.	.	.	.
Cc1ccc(C)c(N2CCN(CC3CC=CCC3)CC2)c1 (stereo not drawn)	0.7	-2.5	.	.	.	.
CCCCC(=O)Nc1ccc(C(=O)NCc2ccncc2)cc1	0.9	0.16	19*	1.3	?	-49
O=C(NCCc1c[nH]c2ccccc12)C(=O)Nc1ccccc1	.	-0.57	.	.	.	.
SMILES	PLAP act	Cav32 inh	M1 agonist	M1 antag	M1 agonist conf	M4 agonist ctr
COc1ccc2[nH]c(=O)c(CN(Cc3nnnn3Cc3ccc(F)cc3)CC3CCCO3)cc2c1 (stereo not drawn)	1.6	-0.38	2.6*	-0.15	-5.8	-17
CC(=O)c1n[nH]nc1NC(=O)c1ccccc1	1	-0.015	2.8*	0.47	?	-40
O=C(CN1CCCCCC1)N1c2ccccc2C=Cc2ccccc21	1.7	0.34	.	.	.	.
COc1ccc(C(=O)Nc2sc3c(c2C(=O)NCc2ccco2)CCCC3)cc1OC	1.7	-1.2	.	.	.	.
Cc1nc(-c2cccc(NS(=O)(=O)c3ccc4ccccc4c3)c2)cs1	1.3	-2.4	.	.	.	.
COc1ccc2[nH]c(=O)c(CN(CC3CCCO3)C(=O)Nc3ccccc3OC)cc2c1 (stereo not drawn)	1.6	0.13	6.4*	0.062	3.2	-4.9
O=C1CN(C(=O)COC(=O)c2ccccc2NC(=O)c2ccco2)c2ccccc2N1	0.9	-0.17	3.6*	-0.73	?	?
N#Cc1c(-c2ccc3c(c2)OCO3)csc1N	0.8	0.35	3.2*	-0.048	-0.042	-29
Cc1ccc2c(c1)-c1c(cnn1CC(=O)N1CCCN(Cc3ccccc3F)C1)CO2	1.3	-1.4	3.4*	0.05	?	-36
CCOC(=O)c1nc2sc3c(c2c(=O)[nH]1)CCCC3	1	-0.24	-0.12	-0.013	.	.
COc1ccc(NC(=O)C2CCCN(S(=O)(=O)c3cccc4cccnc34)C2)c(OC)c1 (stereo not drawn)	1.5	0.55	3.1*	-0.22	-32*	?
CC(Cc1cccs1)NC(=O)Nc1ccc(Cl)cc1 (stereo not drawn)	1	-2.3	.	.	.	.
COc1ccccc1NC(=O)CC1COc2ccccc2O1 (stereo not drawn)	0.9	-0.45	.	.	.	.
O=C(NCc1cccnc1)C1c2ccccc2C(=O)N1Cc1ccco1 (stereo not drawn)	1.6	0.47	11*	0.02	-16	-19
Cc1ccc(-n2nc(-c3cccnc3)cc2C(=O)N2CCOCC2)c(C)c1	1.3	0.78	20*	-0.3	?	-26
CC(=O)c1cccc(NC(=O)C2CCCN(S(=O)(=O)c3cccc4cccnc34)C2)c1 (stereo not drawn)	1.2	0.34	6.6*	-0.016	-26*	?
CCc1ccc(-c2cn3nc(C)c(C)nc3n2)cc1	.	-2.7	7.3*	1.3	89*	39
CCCC(O)(CCN1CCCCC1)c1ccc(OCC)cc1 (stereo not drawn)	1.2	-0.47	.	.	.	.
c1ccc2c(c1)CCCN2Cc1nnc2n1CCCCC2	0.9	0.37	+	0.13	?	-33
CCN1C(=O)/C(=C/N2CCc3ccccc32)SC1=S	0.8	-3.2	87*	-1.4	528*	491*
CCN(CC)CCNc1nc2cc(OC)c(OC)cc2c2nc(-c3ccccc3)nn12	1.9	0.014	.	.	.	.
COc1ccc(N/N=C(/C#N)S(=O)(=O)c2nsc(C)c2C#N)cc1	1.3	1.8	.	.	.	.
COc1ccc(CNC(=O)c2cccc(-c3ccc(C)c4ccccc34)n2)cc1	.	-0.58	.	.	.	.
COc1ccc(-c2noc(CCC(=O)Nc3ccc4c(c3)OCCO4)n2)cc1	0.7	-0.33	3.7*	-2*	20	-11
CCOC(=O)N1CCC(NC(=O)c2cccc3c2C(=O)N(c2ccc(OC)cc2)C3)CC1	1.4	1.4	2.5*	0.11	?	-82
Cc1ccc2c(c1)[nH]c1c(N3CCN(Cc4ccccc4)CC3)ncnc12	1	-4.9*	3.9*	-3.1*	-13	?
CC(C)CCNC(=O)c1c(CSc2ccc(Cl)cc2)noc1C(=O)NCc1ccccc1	.	0.034	.	.	.	.
